Records with an inconclusive call do not appear. The source made the active and inactive calls. How the source made its calls, unless noted: active means hit-call score of the fitted dose curve at least 0.9, where 1 is the maximum; inconclusive means response in the unintended direction; inactive means score below 0.9.

Assay [1] is described as follows: VALA_TUBHUV_Agonist_CellCount: Viability Assessment in the VALA Sciences human Umbilical Vein Endothelial Tubule Formation (TUBHUV) Agonism Assay (AID 2284309). In outline:
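Viability endpoint by fluorescent imaging of fixed nuclear/CD31-stained HUVEC–HDF co-cultures. Readout is cell count, fitted upward against 0.1% DMSO. Compound exposure was 72 h in 10 ng/ml VEGF, after 3-day co-culture priming.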

Assay [2] is described as follows: VALA_TUBHUV_Antagonist_CellCount: Viability Assessment in the VALA Sciences human Umbilical Vein Endothelial Tubule Formation (TUBHUV) Antagonism Assay (AID 2284310). As to the method:
VALA_TUBHUV_Antagonist is a cell-based, multiplexed assay that uses human umbilical vein endothelial cells (HUVEC). Measurements were taken 72 hours after chemical dosing in a 96-well plate.VALA_TUBHUV_Antagonist_CellCount is the one of two assay components measured from the VALA_TUBHUV_Antagonist assay. It is designed to make measurements of viability, a form of viability reporter, as detected with fluorescence intensity signals by HCS Fluorescent Imaging technology. Data from the assay component VALA_TUBHUV_Antagonist_CellCount was analyzed at the endpoint, VALA_TUBHUV_Antagonist_CellCount, in the positive analysis fitting direction relative to DMSO as the negative control and baseline of activity. Using a type of viability reporter, loss-of-signal activity can be used to understand viability. To generalize the intended target to other relatable targets, this assay endpoint is annotated to the cell cycle intended target family, where the subfamily is cell count.
This HUVEC-HDF assay was designed to detect chemical suppression of tubulogenesis, i.e. antagonism. To measure tubulogenesis antagonism, HUVEC cells were co-cultured with HDF cells at a 1:3 ratio for 3-days in 10 ng/ml VEGF (i.e., favorable conditions with growth factors), then changed to assay medium containing 10 ng/ml VEGF and ToxCast compounds for an additional 3-day period. […]

Assay [3] is described as follows: VALA_TUBIPS_Antagonist_TubuleLength: VALA Sciences human iPS-derived Endothelial Tubule Formation (TUBIPS) Antagonist Assay (AID 2284313). Summed up:
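Tubule length was quantified by high-content imaging of CD31- and nuclear-stained cells, with 0.1% DMSO as neutral and 100 uM suramin as inhibition control. Compounds were applied for 3 days, in 10 ng/ml VEGF, to cultures pre-grown 3 days.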

Assay [4] in a line: VALA_MIGHUV2_CellCount: Viability Assessment in the VALA Sciences human Umbilical Vein Endothelial Cell Migration (MIGHUV) Assay, Area of Scratch Wound after Recovery (AID 2284314). In outline:
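Viability read-out: Hoechst-stained nuclei counted by fluorescence imaging after a 24 h recovery period in fixed, scratched HUVEC plates. Compound was dosed within 30 min of scratching at six concentrations (triplicate); DMSO at 0.1 % served as baseline.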

Assay [5] can be described thus: IUF_NPC2-5_cytotoxicity_72hr: Cytotoxicity Assessment at 72 hours in the Leibniz Research Institute for Environmental Medicine (IUF) Neural Progenitor Cell Migration and Differentiation Assay for Cytotoxicity (NPC2-5) (AID 2284306).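 Further: LDH release into supernatant measured by resorufin fluorescence marking membrane damage.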 Summed up:
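Primary human neural progenitor spheres migrate and differentiate on laminin. Compound is present from the start of differentiation, with DMSO kept at or below 0.1%. At 72 h, supernatant LDH is quantified fluorometrically, with values fitted in the positive direction.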

A short description of assay [6]: IUF_NPC2-5_cytotoxicity_120hr: Cytotoxicity Assessment at 120 hours in the Leibniz Research Institute for Environmental Medicine (IUF) Neural Progenitor Cell Migration and Differentiation Assay (NPC2-5) (AID 2284307).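 On AC50: LDH released into supernatant as membrane damage marker via resorufin fluorescence.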 Summed up: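 Fluorescence (RFU) from LDH-driven resazurin reduction in medium supernatants measured loss of membrane integrity after 120 h of compound exposure of differentiating primary human neural progenitor spheres on an extracellular matrix.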

A short description of assay [7]: IUF_NPC2-5_cell_number_120hr: Cell Number Assessment at 120 hours in the Leibniz Research Institute for Environmental Medicine (IUF) Neural Progenitor Cell Migration and Differentiation Assay (NPC2-5) (AID 2284308; active means hit-call score of the fitted dose curve at least 0.9, where 1 is the maximum; inactive means score below 0.9;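 further: count of Hoechst-stained nuclei in migration zone around plated human neural progenitor spheres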). In outline: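 Cell number is taken as all Hoechst-positive nuclei detected in the area into which cells migrate out of the sphere, scored at 120 h and referenced to DMSO solvent control, which was kept at no more than 0.1%.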

Assay [8] can be described thus: IUF_NPC2-5_viability_120hr: Viability Assessment at 120 hours in the Leibniz Research Institute for Environmental Medicine (IUF) Neural Progenitor Cell Migration and Differentiation Assay (NPC2-5) (AID 2284312; active means hit-call score of the fitted dose curve at least 0.9, where 1 is the maximum; inactive means score below 0.9). How it is done: IUF_NPC2-5 is a cell-based, multiplexed assay that uses hNPC, a human primary neural progenitor cells, with measurements taken at 72 or 120 hours after chemical dosing in a 96-well plate. Human neural progenitor cells (hNPC) are generated from human fetal brain cortex at gestational week (GW) 16-19. In the neural progenitor cell migration and differentiation assay (NPC2-5), hNPCs grown as spheres are plated on an extracellular matrix and migrate and differentiate out of the sphere core. The processes radial glia migration, neuronal and oligodendrocyte migration as well as neuronal differentiation, neuronal morphology and oligodendrocyte differentiation are studied using automated phase contrast imaging and automated fluorescence imaging in combination with high content image analysis. In parallel, the cell viability is assessed using an alamar blue viability assay and the cytotoxicity using a lactate dehydrogenase dependent membrane integrity assay.IUF_NPC2-5_viability_120hr is one of 12 assay components measured from the IUF_NPC2-5 assay. It is designed to measure cell viability assessed as mitochondria-dependent reduction of resazurin to resorufin using the alamar blue viability assay. The viability is measured as a fluorescence signal (relative fluorescence unit) in a multiplate reader. […]

Assay [9] can be described thus: VALA_MIGHUV2_Bcatenin: VALA Sciences human Umbilical Vein Endothelial Cell Migration (MIGHUV) Assay, Nuclear Translocation of beta-Catenin after Recovery (AID 2284315). In outline: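 Nuclear beta-catenin imaged by immunofluorescence with Hoechst counterstain in fixed HUVEC, 24 h after scratch wounding and chemical addition. Six-point concentration-response in triplicate; activity scored as signal increase over 0.1% DMSO vehicle.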

Assay [10] can be described thus: VALA_MIGHUV2_WoundArea: VALA Sciences human Umbilical Vein Endothelial Cell Migration (MIGHUV) Assay, Area of Scratch Wound after Recovery (AID 2284316). In outline:
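Wound-area endpoint read by fluorescence imaging of Hoechst-stained nuclei after a 24 h recovery period following scratch of HUVEC monolayers (9000 cells/well). Chemicals dosed within 30 min post-scratch, triplicate 6-point series, 0.1% DMSO vehicle; Cytochalasin D positive control.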

Take `O=C(Nc1ccc(Cl)cc1)Nc1ccc(Cl)c(Cl)c1`: the compound was classed as inactive in assay [1], in assay [2], in assay [3] and in assay [4].
Consider `O=C1O[C@H]([C@@H](O)CO)C(O)=C1O`, for which the compound was classed as inactive in assay [5], in [6], in assay [7] and in assay [8].
Take `CCCCCCCCOC(=O)c1cc(O)c(O)c(O)c1`: the AC50 in assay [1] was 76.4 µM (active); in assay [9] it was 79.9 µM (active). Also, the compound was called inactive in assay [3], in [4] and in assay [10].
With `CC(C)(c1cc(Br)c(O)c(Br)c1)c1cc(Br)c(O)c(Br)c1`, the AC50 in [5] was 4.45 µM (active); in assay [6], 3.04 µM (active); in [7], 2.79 µM (active); in [8], 2.94 µM (active).

As usually defined, the AC50 is the midpoint of the concentration-response curve, whichever way the signal moves.

For the origin of these results see PubChem BioAssay (EPA / NIEHS).
